INS-1E GSIS act: primary screen for activators of insulin secretion dependent on glucose, INS-1E cells, GLuc reporter luminescence. INS-1E GLuc reporter insulin secretion, 2-3 h. activation, % at 16.6 µM. hit rate 0.61% among 370,000;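 active = lowest replicate activation of at least 40%, so every replicate reaches that level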
RAD52 anneal inh: inhibitors of human RAD52 DNA annealing; P43351; recombinant RAD52 DNA annealing, FRET fluorescence; inhibition, % at 18.7 µM; hit rate 0.46% among 360,000; AID 651710;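 active = every replicate showing at least 50% inhibition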
DENV2 CPE: protects cells from dengue virus 2 cytopathic effect; DENV2-infected cells, cytopathic effect rescue, plate reader; CPE inhibition, % at 9.99 µM; hit rate 1.7% among 350,000; in the data active = CPE inhibition above about 20%, passing the limit was not always enough; tested in BHK-21 cells
MLL AF4-AF9 inh: blocks AF4 peptide binding to human AF9. P42568. AlphaScreen, biotin-AF4 peptide binding to FLAG-AF9. inhibition, % at 10 µM. hit rate 0.47% among 350,000. AID 651704;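 active = every replicate reaching a set inhibition limit, whatever the replicate mean, cut at about 25% in these data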
dFosB act-1: mouse delta FosB homodimer activation; purified delta FosB, TAMRA-CDK5 oligo fluorescence polarization; percent of positive-control signal above neutral wells; activation, % at 25 µM; hit rate 0.99% among 340,000; AID 493131;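 active = mean activation above about 17%, with every replicate also reaching it, limit read from the data, passing the limit was not always enough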
RAD54 branch: inhibitors of human RAD54 branch migration. RAD54 Holliday junction branch migration, FAM/BHQ fluorescence. inhibition, % at 10.4 µM. hit rate 0.14% among 360,000. AID 602329;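 active = mean normalized replicate activity at least 40 and at least half of replicates scoring 40 or more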;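 also: inhibitors cause a drop in the FAM fluorescence signal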
Target sequence (Q92698 whole entry, looked up): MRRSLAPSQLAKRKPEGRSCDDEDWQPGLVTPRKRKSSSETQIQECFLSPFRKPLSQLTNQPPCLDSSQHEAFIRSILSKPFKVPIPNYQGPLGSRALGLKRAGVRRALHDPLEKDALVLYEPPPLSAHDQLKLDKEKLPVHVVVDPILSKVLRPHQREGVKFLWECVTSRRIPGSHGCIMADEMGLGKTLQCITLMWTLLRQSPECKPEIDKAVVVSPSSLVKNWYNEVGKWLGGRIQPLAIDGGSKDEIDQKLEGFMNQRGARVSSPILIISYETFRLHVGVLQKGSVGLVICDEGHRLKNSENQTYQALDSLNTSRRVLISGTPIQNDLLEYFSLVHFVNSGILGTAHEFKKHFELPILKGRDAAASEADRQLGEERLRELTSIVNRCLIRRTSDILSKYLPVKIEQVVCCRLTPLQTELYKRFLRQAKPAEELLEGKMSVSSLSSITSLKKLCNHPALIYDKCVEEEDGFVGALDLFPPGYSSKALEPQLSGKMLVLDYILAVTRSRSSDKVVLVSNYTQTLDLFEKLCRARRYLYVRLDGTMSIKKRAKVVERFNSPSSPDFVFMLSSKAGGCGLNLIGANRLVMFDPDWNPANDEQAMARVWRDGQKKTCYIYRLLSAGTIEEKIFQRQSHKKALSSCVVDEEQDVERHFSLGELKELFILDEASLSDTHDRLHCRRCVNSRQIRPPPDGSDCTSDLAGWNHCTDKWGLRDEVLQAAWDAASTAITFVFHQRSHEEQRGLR
dFosB act-2: enhances mouse delta FosB homodimer binding to DNA; shares compounds with dFosB act-1; purified delta FosB, TAMRA-CDK5 oligo fluorescence polarization; normalised: neutral wells 0, positive control 100; activation, % at 24.9 µM; 2,400 tested, under 10 active; AID 588690;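 active = highest replicate activation at or above 34% and every replicate reaching that threshold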;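 also: higher polarization means more probe DNA bound by delta FosB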
DNA binding: counter-screen for Rad54 inhibitors: DNA binding compounds | Acridine orange-DNA displacement, fluorescence polarization, 20 min | AC50, µM (series often up to 35 µM) | shares compounds with RAD54 branch | hit rate 8% among 460;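 active = signal drop giving an AC50 within twice the top valid tested concentration of each sample, actives reach about 35 µM in these data; inactive = activity opposite to expected, plus the rest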;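 also: polarization loss reports compound binding to salmon sperm DNA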
Hits are given with their value. Compounds with a hit are over-represented: about 3.1% of the library has one in this group of screens.

How did COc1ccc(S(=O)(=O)N(C)C[C@@H]2OCCCC[C@@H](C)Oc3ccc(NC(=O)c4ccncc4)cc3C(=O)N([C@H](C)CO)C[C@@H]2C)cc1 do in these assays?
INS-1E GSIS act: inactive; RAD52 anneal inh: inactive; DENV2 CPE: inconclusive; MLL AF4-AF9 inh: inactive; RAD54 branch: inactive

What do the screens show for `COc1cc(OC)c2nc(C)c3c(c2c1)N(c1ccc(O)cc1)CC3`?
INS-1E GSIS act: inactive; dFosB act-1: 47; RAD54 branch: 51; dFosB act-2: inactive; DNA binding: inactive

How did O=C(NCCNC(=O)c1cc(OCC(F)(F)F)ccc1OCC(F)(F)F)Nc1ccc(OC(F)(F)F)cc1 do in these assays?
dFosB act-1: 38; dFosB act-2: inactive

How did CCNC1CCC(Nc2ccnc3cc(Cl)ccc23)CC1 (stereo not drawn) do in these assays?
RAD52 anneal inh: inactive; DENV2 CPE: inactive; MLL AF4-AF9 inh: inactive; dFosB act-1: 20; RAD54 branch: 55; dFosB act-2: inactive; DNA binding: inactive

What do the screens show for `CCN1CCN(c2cc(C)c3cc(NC(=S)NCCN(C)C)ccc3n2)CC1`?
INS-1E GSIS act: inactive; RAD52 anneal inh: 98; DENV2 CPE: inactive; MLL AF4-AF9 inh: inactive; dFosB act-1: 20; RAD54 branch: 93; dFosB act-2: inactive; DNA binding: inactive

Results for COc1ccc2c3c(n(C)c2c1)[C@@H](CO)N(S(C)(=O)=O)CC31CCN(C(=O)C2CC2)CC1 ?
INS-1E GSIS act: inactive; RAD52 anneal inh: inactive; DENV2 CPE: inactive; MLL AF4-AF9 inh: inactive

Results for COc1ccc(C(=O)c2nccc3cc(OC)c(OC)cc23)cc1OC ?
dFosB act-1: inactive; RAD54 branch: inactive

Results for C[C@H](NC(=O)C[C@H]1CC[C@@H]2[C@H](COC[C@H](O)CN2C(=O)Nc2cccc(F)c2)O1)c1ccccc1 ?
INS-1E GSIS act: inactive; RAD52 anneal inh: inactive; DENV2 CPE: inactive; MLL AF4-AF9 inh: inactive; RAD54 branch: inactive

How did O=C(CNC(=O)c1n[nH]c2ccccc12)Nc1ccc(F)c(F)c1F do in these assays?
INS-1E GSIS act: inactive; RAD52 anneal inh: inactive; DENV2 CPE: inactive; MLL AF4-AF9 inh: inactive; dFosB act-1: 23; RAD54 branch: inactive; dFosB act-2: inactive

Results for O=C(CCN1C(=O)c2cccc3cccc(c23)C1=O)Nc1ccccc1 ?
RAD52 anneal inh: inactive; DENV2 CPE: inactive; MLL AF4-AF9 inh: inactive; dFosB act-1: 27; RAD54 branch: inactive; dFosB act-2: inactive

How did CCC(CC)C(=O)Nc1cccc(S(=O)(=O)c2cccc(NC(=O)C(CC)CC)c2)c1 do in these assays?
dFosB act-1: 17; RAD54 branch: inactive; dFosB act-2: inactive

Results for CC(C)NC(=O)N(C)C[C@H]1Oc2ccc(NC(=O)NC3CCCCC3)cc2CC(=O)N([C@@H](C)CO)C[C@H]1C ?
INS-1E GSIS act: inactive; RAD52 anneal inh: inactive; DENV2 CPE: inactive; MLL AF4-AF9 inh: inactive; RAD54 branch: inactive

How did CO[C@H](CN(C)Cc1ccc2c(c1)OCO2)[C@@H](C)CN(C(=O)Nc1ccc(F)cc1)[C@H](C)CO do in these assays?
INS-1E GSIS act: inactive; RAD52 anneal inh: inactive; DENV2 CPE: inactive; MLL AF4-AF9 inh: inactive; RAD54 branch: inactive

How did C[C@H](CO)N1C[C@H](C)[C@H](CN(C)Cc2ccc(C(=O)Nc3ccccc3N)cc2)Oc2ccc(NC(=O)CCN3CCOCC3)cc2C1=O do in these assays?
INS-1E GSIS act: inactive; RAD52 anneal inh: inactive; DENV2 CPE: inactive; MLL AF4-AF9 inh: inactive; RAD54 branch: inactive

Results for CC(C)NC(=O)N(C)C[C@H]1Oc2ccc(NC(=O)CCN3CCOCC3)cc2C(=O)N([C@@H](C)CO)C[C@H]1C ?
INS-1E GSIS act: inactive; RAD52 anneal inh: inactive; DENV2 CPE: inactive; MLL AF4-AF9 inh: inactive; RAD54 branch: inactive

What do the screens show for `C[C@@H]1CCCCO[C@H](CN(C)C(=O)Nc2ccc3c(c2)OCO3)[C@H](C)CN([C@@H](C)CO)C(=O)c2cc(NS(=O)(=O)c3cn(C)cn3)ccc2O1`?
INS-1E GSIS act: inactive; RAD52 anneal inh: inactive; DENV2 CPE: inactive; MLL AF4-AF9 inh: inactive; RAD54 branch: inactive

Results for COc1ccccc1-n1nc(C(=O)Nc2ccc3c(c2)OCO3)c2ccccc2c1=O ?
dFosB act-1: 24.4; RAD54 branch: inactive; dFosB act-2: inactive
